Drawing on PubChem BioAssay AID1347423 (Functional Genomics Laboratory (NCATS/FGL), 2020), this text covers z-score for 29 sequences.

Out of some 52,000 sequences screened, about 210 (0.4%) were called active. Only a selection was taken, and actives are over-represented in it overall. A number with no mark means an inactive call.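 How the source made its calls: active means gene whose silencing raises cell survival under the drug, median off-target-corrected z-score across its silencing RNAs 2 or more; inactive means the rest.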

The nature of this test: Resistance to Poly (ADP-Ribose) Polymerase inhibitor: Gene Identification via Genome-wide siRNA Screen. The conditions noted are these: mouse BRCA2 R2336H ES cells, olaparib, CellTiter-Glo viability; stronger effect = higher value. An outline of the steps:
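Genome-wide siRNA screen (3 siRNAs/gene, 20 nM) in mouse ES cells carrying hypomorphic BRCA2 R2336H; olaparib 500 nM added 48 h post-transfection, CellTiter-Glo viability 72 h later. Normalized to plate-median negative control; MAD z-scores, gene median, seed-adjusted.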
On the technique in general: ATP-based viability assays read luminescence as a measure of living cells.
With GGUGCAGCCACGAAAACAUTT against Lmln, the z-score was 1.57.
GGAAAUCUUACAGACUGAGTT against Grid2: the z-score is 2.5 (active).
With “GCCAUUUACAUUCCCAGGGTT against Gm741” the figure was 0.238; with GCCUGGAUUCAGAAGCUACTT against Ugt1a1, 0.72; with GGGUUUUUUUUUUCCUUCCTT against Hsd17b1, 1.88 (active).
With “GGGAAUCGGCCUGAAGAAATT against Arl6ip5” the figure was -0.707; with GGAGUACAGUGAUGACAAGTT against Ing5, 0.235.
To GGAGCAGUAUAUCCUACAUTT against Olfr510 belongs 0.104 (active).
As for GGAUUCUGCCUGAUCAAUGTT against 1110008F13Rik, the z-score was -1.08.
To GAUUACAGACAGUGGAAAATT against Ndufb3 belongs 0.951.
To CGGCCUAUCUCUUGGUUUATT against Usp18 belongs 2.69 (active); to CCUAGUUGAAAAUUGGGAATT against 0610025O11Rik, -0.794.
For GGAGGAGGAGGACUUUGAUTT against 5830417I10Rik, the z-score is -1.23.
Take GGAAGAGAGGACCAUGAAGTT against Usp18: the z-score is 2.69 (active).
GGUUAGGUUGAUGAAUAAGTT against Eif4ebp2: the z-score was -0.495.
With CGAUCUUCCAAACCCUCUUTT against Dhh the figure was -0.652; with “GGUUUGAGCUCUUUAUUUUTT against Cyp2j13”, 0.00818.
To “GGUCACGUGCAGUUAUAUCTT against Rab32” belongs 0.0398; to GGCAUUCAAAAGGUAAAAUTT against Grid2, 2.35 (active).
With GGAAUUUUAUCAUUGGGACTT against 5031404N07 the figure was -0.078; with GGUCUACGAGUUUAUUGCUTT against Phc1, 0.722.
On to CCAGCACUCAAUCCUGUAATT against Olfr305, for which the z-score was -1.73.
Turning to GCCACCUCUUAUGAGGCUUTT against D630045E04Rik, the z-score was -1.04.
On to “CCCAGAGGUUCCCGUCAAUTT against Hmgb3”, for which the z-score was 1.9 (active).
To “GGCAUCUGUUAUUGAAGUGTT against Vit” belongs 0.771.
Take GGAUCCCACACUUUUCUGATT against Rxra: the z-score is 1.02.
For the sequence GGGUCCAUUGUCAAUGUCUTT against Cbr2, the z-score is -0.721.
With GGAGAUAAAAGUUUCAUCUTT against Jmjd2b the figure was 0.46; with GGUCCACGGUUACUAAAAATT against Klrd1, 2.45 (active).
